Compound activity: PubChem, Broad Institute
aSyn 5UTR act – Activators via SNCA 5'UTR binding, MLPCN. AID 1814, 2009. alpha-synuclein 5'UTR reporter, activators screen. 7.1% of 300,000 active. activity score, % (tested at 7.5 µM), hits read low; in the data active = activity score below about -60%
* = called active by the depositor. These entries were drawn from the full list.

SMILES | aSyn 5UTR act
Cc1nn(-c2ccccc2)c(Cl)c1/C=N/NC(=O)c1ccccc1F | -89.4*
Cc1ccc(NC(=O)CSC2=C(C#N)C(c3ccco3)CC(=O)N2)cc1 (stereo not given) | -148.0*
Cc1csc(NC(=O)c2nn(C)c(C)c2[N+](=O)[O-])n1 | -122.9*
CC(=O)Nc1ccc2nc3ccccc3nc2c1 | -82.0*
COc1ccccc1N=c1oc2cc(O)ccc2cc1C(N)=O | -73.8*
O=C(Nc1cccc2nsnc12)c1cccs1 | -143.2*
COc1cc(/C=C2\COC/C(=C\c3cc(OC)c(OC)c(OC)c3)C2=O)cc(OC)c1OC | 103.4
Cc1ccc(NC(=O)c2nc3nccc(C)n3n2)c(C)c1 | -63.7*
CCCC(=O)Nc1nc2ccc(C(=O)OCC)cc2s1 | -135.8*
CCOC(=O)c1ccc2nc(C)c(C)nc2c1 | -88.2*
CSc1ccccc1NC(=O)c1cc(C(C)C)on1 | -143.3*
Cc1ccn2cc(CSc3ccccc3N)nc2c1 | -97.3*
CCOC(=O)N/N=C/C(Cl)=C/c1ccccc1 | -127.8*
Cc1nc(N)nc(N)c1CCCc1ccc(Cl)c(Cl)c1 | 91.8
CN1C=C/C(=C\c2cc[n+](C)c3ccccc23)c2ccccc21 | 74.0
COc1ccc(/C=N/Nc2ccccn2)cc1O | -144.9*
COCCn1c(C)cc(C(=O)CSc2nc3ccccc3s2)c1C | 53.1
COC(=O)Nc1ccc(S(=O)(=O)N2CCCc3ccccc32)cc1 | 84.1
CC(=O)O[C@@]12CO[C@@H]1C[C@H](O)[C@@]1(C)C(=O)[C@H](O)C3=C(C)[C@@H](OC(=O)[C@H](O)[C@@H](NC(=O)OC(C)(C)C)c4ccccc4)C[C@](O)([C@@H](OC(=O)c4ccccc4)[C@H]21)C3(C)C | 71.8
CCCCSc1ncc(C(=O)OCC)c(N)n1 | -139.6*
O=C(NNC(=S)Nc1ccccc1)Nc1ccccc1 | -92.1*
Cn1cc(C(=O)c2ccc(Cl)cc2Cl)cc1C(=O)N/N=C(\N)COc1ccc(Cl)cc1Cl | 64.9
O=C(Nc1ccc(Cl)cc1)OCc1ccccn1 | -134.0*
O=C(Nc1ccc(O)cc1)c1ccc(C(=O)c2ccccc2)o1 | -120.4*
CN(C)c1ccc(NC(=O)c2ccc(N3CCOCC3)nc2)cc1 | -62.3*
SMILES | aSyn 5UTR act
COc1ccccc1N=C(C)C1=C(O)CC(c2ccccc2)CC1=O (stereo not given) | 121.7
O=C(N/N=C/c1ccc2c(c1)OCO2)c1ccc2c(c1)OCO2 | -91.3*
Cc1cc(C)c(C#N)c(SCC(=O)c2cccs2)n1 | -172.6*
COc1cc(NC(=O)c2csc3c2CCCC3)ncn1 | -152.9*
COC(=O)Cn1c(=NC(=O)c2ccc(Cl)s2)sc2cc(F)ccc21 | -110.7*
COc1cc2ccccc2cc1C(=O)Nc1ccc(CN2CCOCC2)cc1 | -112.2*
Cc1cc(C(=O)CSc2nnnn2-c2ccccc2)c(C)n1-c1ccc2c(c1)OCO2 | -90.9*
COc1ccc(/C=N/N=C2/SCC(=O)N2Cc2ccccc2)cc1 | -170.4*
NC1=C(Br)C(=O)c2ccccc2C1=O | 65.4
O=C1CNC(=S)N1c1nc2ccccc2s1 | 40.7
Cc1nc2c(-c3ccccc3)c(C)nn2c(N)c1-c1ccccc1 | -137.5*
O=C(/C(=C/c1ccc(Cl)cc1)c1nc2ccccc2[nH]1)c1ccccc1 | -217.2*
c1ccc(N2CCN(c3cnc4ccccc4n3)CC2)cc1 | -76.9*
Cc1cccc(OCc2n(CC(=O)OC3CC(C)CCC3C(C)C)c3ccccc3[n+]2C)c1 (stereo not given) | 59.6
Clc1ccc(N2CCN(c3cnc4ccccc4n3)CC2)cc1 | -137.3*
COC(=O)c1cccc(NC(=O)NC(=O)c2ccccc2Cl)c1 | 94.8
O=C(c1cc(-c2cccc(Cl)c2)on1)N1CCCCCC1 | -174.8*
Cc1ccc(COc2ccccc2C(=S)N2CCCC2)cc1 | -76.3*
COc1ccnc(Oc2ccc3ccccc3c2)c1C#N | -74.3*
c1ccc(-c2nnc(-c3ccco3)o2)cc1 | -137.4*
Cc1ccccc1NC(=O)c1ccc2c(c1)N(C)CCS2 | -103.4*
Clc1ccc(OCc2nc(-c3ccncc3)no2)c(Cl)c1 | -132.4*
O=c1c(Cl)c(N2CCN(c3ccc(F)cc3)CC2)cnn1-c1nc2ccccc2s1 | -111.5*
O=C(Nc1ccccc1)NC1CCCCC1 | -66.4*
C=CCNC(=O)c1ccc(CN(c2ccc(OCC)cc2)S(=O)(=O)c2ccc(C)cc2)cc1 | -92.9*
SMILES | aSyn 5UTR act
CC(C)(C)n1nc(-c2ccc(F)cc2)c2c(N)ncnc21 | 70.9
N/C(=N\OC(=O)CC1CCCCC1)c1ccccn1 | -90.0*
O=C(NC(=S)Nc1ccc2c(c1)OCO2)c1ccc(Cl)cc1 | -143.2*
CC(=O)c1cccc(OCc2cc(C(=O)N(C)Cc3ccc(C)o3)no2)c1 | -68.5*
N#Cc1nc(-c2ccccc2F)oc1NCCc1ccccn1 | -81.3*
CCc1ccc(-c2cn3nc(C)c(C)nc3n2)cc1 | 87.0
O=C(NC1CC1)c1cc2c(s1)-c1ccccc1OC2 | -82.4*
Cc1cccc(-n2ncc3c(N4CCOCC4)ncnc32)c1 | 77.3
CNC(=O)c1[nH]nc2c1CCc1cc(OC)ccc1-2 | -105.3*
COC(=O)c1ccc(Nc2nc3ccc(C)cc3n3cnnc23)cc1 | -97.7*
CCCCS/C(N)=N/N=C/c1cc(C)ccc1O | -76.4*
Cn1cc(Cl)c(C(=O)N/N=C/c2ccc3c4c(cccc24)CC3)n1 | -126.4*
CSc1nc2sc3c(c2c(=O)[nH]1)CCC(C)C3 (stereo not given) | -150.8*
CCOC(=O)C1CCN(C(=O)CN2C(=O)COc3ccc(C(C)(C)C)cc32)CC1 | -111.2*
O=C(Nc1nnc(C2CC2)s1)C1Cc2ccccc2CN1S(=O)(=O)c1cccs1 (stereo not given) | -66.4*
Cc1cc(C(=O)CSc2nnc3ccccn23)c(C)n1-c1ccccc1 | 101.8
Cc1cc(C(=O)Nc2sc(C)c(-c3ccc(F)cc3)c2C(N)=O)no1 | -199.8*
COc1ccc(C(=O)CSc2cc(C)[nH]c(=O)n2)cc1 | -85.6*
c1coc(CNc2nc3ccccc3s2)c1 | -137.2*
O=C1c2ccccc2S(=O)(=O)N1CC1CC(c2ccccc2)=NO1 (stereo not given) | -143.7*
COc1cccc(/C=N/NC(=S)Nc2cccc(C(=O)O)c2)c1O | 55.4
COc1ccc2nc(Nc3ccc4c(c3)OCO4)sc2c1 | -159.8*
Cc1ccc(Sc2c(CO)c(-c3ccccc3)nn2C)cc1 | -86.4*
O=C(Nc1ccc(F)cc1)c1ccc2ncsc2c1 | -176.3*
CCc1ccccc1NC(=S)N=Nc1c(O)n(C)c2ccc(S(=O)(=O)N3CCOCC3)cc12 | 80.5
SMILES | aSyn 5UTR act
O=c1oc2ccc(Cl)cc2cc1-c1ccccc1 | -69.9*
Cc1cc(C)nc(NC(=O)c2c(F)c(F)c(F)c(C(=O)Nc3cc(C)cc(C)n3)c2F)c1 | -69.7*
C/[N+]([O-])=C/c1c(OCc2ccc(Cl)cc2Cl)ccc2ccccc12 | -72.1*
COC(=O)c1ccc(N2CCN(C)CC2)c(NC(=O)COc2ccc(OC)cc2)c1 | -67.9*
N/C(=N\OC(=O)c1ccccc1)c1cccnc1 | -128.2*
O=C(Nc1ccc(N2CCOCC2)c(F)c1)c1cccs1 | -123.4*
Cc1ccccc1-c1nc2cc(N)ccc2o1 | -123.0*
Cc1ccccc1-c1nnc(SCc2ccccc2F)o1 | -148.7*
CSc1ccc(-c2nnn(Cc3ccc(C)cc3)n2)cc1 | -167.6*
CCc1cc2c(=O)n(-c3ccccc3)cnc2s1 | -95.5*
Cc1ccccc1N=C1NN=C(c2ccccc2F)CS1 | -171.3*
O=C(/C(C=Nc1ccc(Br)cc1)=C(/O)c1ccco1)C(F)(F)F | -175.1*
Cc1ccc(NC(=O)Nc2nnc(-c3ccccc3F)s2)cc1 | -84.5*
CCc1cccc2c(C(=O)COC(=O)c3ccc(O)cc3)c[nH]c12 | -108.9*
Clc1cccc(Nc2ncnc3c2cnn3-c2ccccc2)c1 | -86.3*
